# Values joined by “and” are separate entries in the source; they are usually repeats but may differ in a detail not shown here. Identical values can stand only once. Records with an inconclusive call do not appear. Entries that show only a call come without a potency. Some structures have more than one record in an assay (separate samples or runs), and their calls can disagree. Active and inactive are the calls of the source. Unless noted, the call rests on the fitted dose curve; in most records, active means well fitted curve in the direction sought with a large enough effect in the repeat runs; inconclusive means weak or mixed curves; inactive means no such curve, though single readings can be large; an effect the other way counts as inactive or inconclusive.
# What was measured:
# [1] = qHTS assay to identify small molecule agonists of the peroxisome proliferator-activated receptor delta (PPARd) signaling pathway - cell viability counter screen (AID 743211); further: nearly all actives have a fitted effect of over 55% in size; further: potency means the concentration at half of the fitted maximal effect
# Outline: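 Read-out: CellTiter-Glo luminescence, 30 min RT, measured in the same wells as the beta-lactamase reporter. Cells: GeneBLAzer PPAR delta UAS-bla HEK293H, 3000 cells/well, compound exposure 17 h at 37C.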
# [2] = qHTS assay to identify small molecule antagonists of the peroxisome proliferator-activated receptor delta (PPARd) signaling pathway - cell viability counter screen (AID 743213); further: nearly all actives have a fitted effect of over 50% in size; further: potency means the concentration at half of the fitted maximal effect
# Outline: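 Viability counter-screen, qHTS format: PPARd-bla HEK293H, L165041 300 nM final, 17 h compound exposure at 37 C, CellTiter-Glo luminescence after 30 min RT.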
# [3] = qHTS assay to identify small molecule agonists of the farnesoid-X-receptor (FXR) signaling pathway - cell viability counter screen (AID 743218); further: nearly all actives have a fitted effect of over 45% in size; further: potency means the concentration at half of the fitted maximal effect
# Outline: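 Parallel cytotoxicity test: compound-treated (16 h, 37 C) HEK 293T FXR-bla reporter cells were lysed with CellTiter-Glo and luminescence recorded.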
# [4] = target: Bile acid receptor (Homo sapiens) (UniProt Q96RI1); assay: qHTS assay to identify small molecule agonists of the farnesoid-X-receptor (FXR) signaling pathway (AID 743220; active means well fitted activation curve with a large enough effect in the signal ratio in the repeat runs, not every such curve was filed as active; the % refers to the signal ratio; further: potency means the concentration at half of the fitted maximal effect)
# Outline: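 Beta-lactamase reporter under UAS control in GeneBLAzer FXR HEK 293T cells (5000/well) measured with LiveBLAzer FRET substrate after 2 h at room temperature. Compound exposure lasted 16 h at 37C.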
# [5] = qHTS assay to identify small molecule antagonists of the farnesoid-X-receptor (FXR) signaling pathway - cell viability counter screen (AID 743221; active means well fitted cell-killing curve with a large enough effect in the repeat runs, not every such curve was filed as active; further: nearly all actives have a fitted effect of over 50% in size; further: potency means the concentration at half of the fitted maximal effect)
# Outline: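 HEK 293T FXR-bla cells, 5 h pre-incubation; compound + CDCA 50 uM final, 16 h, 37 C; beta-lactamase FRET read first, then CellTiter-Glo luminescence, 30 min RT.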
# [6] = target: Vitamin D3 receptor (Homo sapiens) (UniProt P11473); assay: qHTS assay to identify small molecule agonists of the vitamin D receptor (VDR) signaling pathway (AID 743222; calls by dose curve)
# Outline: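 In VDR-bla cells, compound-induced beta-lactamase expression is quantified by FRET substrate fluorescence. Treatment lasts 16 h at 37C; substrate develops 2 h at room temperature.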
# [7] = target: Vitamin D3 receptor (Homo sapiens) (UniProt P11473); assay: qHTS assay to identify small molecule antagonists of the vitamin D receptor (VDR) signaling pathway (AID 743223; active means well fitted inhibition curve with a large enough effect in the signal ratio in the repeat runs, not every such curve was filed as active; the % refers to the signal ratio; further: potency means the concentration at half of the fitted maximal effect)
# Outline: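 Beta-lactamase reporter read-out: FRET substrate fluorescence after 2 h at room temperature, following 16 h exposure of VDR-bla cells to test compound plus 3 nM (final) 1alpha,25-dihydroxyvitamin D3 agonist at 37C.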
# [8] = target: Bile acid receptor (Homo sapiens) (UniProt Q96RI1); assay: qHTS assay to identify small molecule antagonists of the farnesoid-X-receptor (FXR) signaling pathway (AID 743217; active means well fitted inhibition curve with a large enough effect in the signal ratio in the repeat runs, not every such curve was filed as active; the % refers to the signal ratio; further: potency means the concentration at half of the fitted maximal effect)
# Outline: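 GeneBLAzer FXR-UAS-bla HEK 293T, CDCA-stimulated (50 uM final). Compound treatment 16 h, 37 °C. Detection: beta-lactamase cleavage of B/G FRET substrate, fluorescence.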
# [9] = target: Peroxisome proliferator-activated receptor delta (Homo sapiens) (UniProt Q03181); assay: qHTS assay to identify small molecule agonists of the peroxisome proliferator-activated receptor delta (PPARd) signaling pathway (AID 743212; calls by dose curve)
# Outline: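 A PPARd-bla HEK293H line with beta-lactamase under an Upstream Activator Sequence is treated with compounds at 37 C. Substrate loading for 2 h at room temperature precedes the fluorescence measurement.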
# [10] = target: Peroxisome proliferator-activated receptor delta (Homo sapiens) (UniProt Q03181); assay: qHTS assay to identify small molecule antagonists of the peroxisome proliferator-activated receptor delta (PPARd) signaling pathway (AID 743215; active means well fitted inhibition curve with a large enough effect in the signal ratio in the repeat runs, not every such curve was filed as active; the % refers to the signal ratio;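 further: cells stimulated with agonist L165041 at 300 nM final during compound exposure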; further: potency means the concentration at half of the fitted maximal effect; on ratio activity, negative = inhibition: series mostly up to about 62 µM)
# Outline: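 HEK293H UAS-bla, PPARd; agonist L165041 300 nM final with cpd in DMSO; 37 C 17 h; FRET substrate, RT 2 h; fluorescence intensity.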
# Chain of Peroxisome proliferator-activated receptor delta (Homo sapiens) (Q03181 whole entry, looked up): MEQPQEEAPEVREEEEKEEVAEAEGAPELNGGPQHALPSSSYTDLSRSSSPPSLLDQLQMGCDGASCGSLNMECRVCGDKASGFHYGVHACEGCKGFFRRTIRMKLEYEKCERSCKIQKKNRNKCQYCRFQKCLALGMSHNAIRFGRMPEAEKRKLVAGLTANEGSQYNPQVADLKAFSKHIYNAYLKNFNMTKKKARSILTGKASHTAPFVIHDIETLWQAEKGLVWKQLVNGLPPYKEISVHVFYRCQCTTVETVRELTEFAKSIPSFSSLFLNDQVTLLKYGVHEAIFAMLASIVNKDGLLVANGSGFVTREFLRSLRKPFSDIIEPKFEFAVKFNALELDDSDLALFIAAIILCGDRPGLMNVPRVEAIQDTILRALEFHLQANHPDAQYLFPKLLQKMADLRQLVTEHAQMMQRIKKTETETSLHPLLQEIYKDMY
# Chain of Bile acid receptor (Homo sapiens) (Q96RI1 whole entry, looked up): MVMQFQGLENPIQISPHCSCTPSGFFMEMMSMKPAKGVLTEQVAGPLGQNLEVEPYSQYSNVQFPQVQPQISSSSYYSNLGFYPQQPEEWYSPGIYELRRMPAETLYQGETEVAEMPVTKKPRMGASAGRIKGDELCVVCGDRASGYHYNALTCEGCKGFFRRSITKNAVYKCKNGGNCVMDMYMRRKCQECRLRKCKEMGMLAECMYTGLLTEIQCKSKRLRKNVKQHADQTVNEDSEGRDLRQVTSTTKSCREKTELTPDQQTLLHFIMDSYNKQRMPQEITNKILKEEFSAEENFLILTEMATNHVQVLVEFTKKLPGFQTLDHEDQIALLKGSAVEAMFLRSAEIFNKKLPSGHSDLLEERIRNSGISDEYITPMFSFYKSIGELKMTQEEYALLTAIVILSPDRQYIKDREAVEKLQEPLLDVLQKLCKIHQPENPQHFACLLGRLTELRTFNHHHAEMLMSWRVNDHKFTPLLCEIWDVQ
# Chain of Vitamin D3 receptor (Homo sapiens) (P11473 whole entry, looked up): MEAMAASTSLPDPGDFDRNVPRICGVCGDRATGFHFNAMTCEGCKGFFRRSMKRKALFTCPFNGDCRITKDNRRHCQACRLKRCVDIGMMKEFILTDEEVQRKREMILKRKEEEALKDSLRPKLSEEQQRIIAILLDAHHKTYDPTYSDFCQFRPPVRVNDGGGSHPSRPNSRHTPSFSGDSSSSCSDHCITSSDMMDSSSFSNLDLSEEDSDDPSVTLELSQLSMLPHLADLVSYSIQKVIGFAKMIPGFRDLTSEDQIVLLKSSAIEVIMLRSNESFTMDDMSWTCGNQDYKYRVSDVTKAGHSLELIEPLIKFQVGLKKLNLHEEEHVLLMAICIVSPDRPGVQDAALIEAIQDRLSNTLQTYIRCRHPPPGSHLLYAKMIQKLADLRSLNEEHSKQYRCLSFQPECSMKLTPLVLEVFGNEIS
structure (smiles),measurement,setting,value
COc1ccc(CCN2CCC(Nc3nc4ccccc4n3Cc3ccc(F)cc3)CC2)cc1,Potency,[1],2.81 µM (active) and 7.5 µM (active)
same,Potency,[2],3.16 µM (active) and 23.7 µM (active)
same,Potency,[3],2.81 µM (active) and 23.7 µM (active)
same,Potency,[4],inactive
same,Potency,[5],7.07 µM (active) and 29.8 µM (active)
O=C(O[C@@H]1Cc2c(O)cc(O)cc2O[C@@H]1c1cc(O)c(O)c(O)c1)c1cc(O)c(O)c(O)c1,Potency,[1],inactive
same,Potency,[3],inactive
same,Potency,[5],inactive
same,Potency,[6],inactive
same,Potency,[7],inactive
Cc1cc(OCCOCC[N+](C)(C)Cc2ccccc2)ccc1C(C)(C)CC(C)(C)C,Potency,[1],21.7 µM (active) and 11.9 µM (active)
same,Potency,[8],54.6 µM (active)
same,Potency,[4],inactive
same,Potency,[5],54.6 µM (active) and 29.8 µM (active)
NCCCCCC(=O)O,Potency,[1],inactive
same,Potency,[2],inactive
same,Potency,[4],inactive
same,Potency,[5],inactive
same,Potency,[6],inactive
CN1C(=O)c2ccc([N+](=O)[O-])cc2C1=O,Potency,[9],inactive
same,Potency,[2],inactive
same,Potency,[10],inactive
same,Potency,[3],inactive
same,Potency,[4],inactive
same,Potency,[5],inactive
same,Potency,[6],inactive
same,Potency,[7],inactive
CC(C)(C)c1ccc(O)c(C(C)(C)C)c1,Potency,[1],38.7 µM (active) and 49 µM (active)
same,Potency,[5],54.9 µM (active)
same,Potency,[6],inactive
CC(C)(C)NCC(O)c1cc(O)cc(O)c1 (stereo unspecified),Potency,[1],inactive
same,Potency,[5],inactive
CC(C)(C)c1ccccc1,Potency,[1],inactive
same,Potency,[2],inactive
same,Potency,[3],inactive
same,Potency,[5],inactive
same,Potency,[6],inactive
Nc1ccc2cc3ccccc3cc2c1,Potency,[1],inactive
same,Potency,[2],inactive
same,Potency,[3],inactive
same,Potency,[5],inactive
NC(Cc1ccc(Cl)cc1)C(=O)O (stereo unspecified),activation,[9],2.85% [at 0.55 µM] (inactive)
same,"viability change, negative = cytotoxic",[2],1.71% [at 0.575 µM] (inactive)
same,"ratio activity, negative = inhibition",[10],5.74% [at 0.575 µM] (inactive)
same,"activity change, negative = inhibition",[8],10.5% [at 0.55 µM] (inactive)
same,"viability change, negative = cytotoxic",[3],0.639% [at 0.55 µM] (inactive)
same,activation,[4],2.17% [at 0.55 µM] (inactive)
same,"activity change, negative = cytotoxicity",[5],5.76% [at 0.55 µM] (inactive)
same,activation,[6],0.21% [at 0.554 µM] (inactive)
same,"activity change, negative = inhibition",[7],-2.76% [at 0.628 µM] (inactive)
O=C1NCC2(CCN(CCc3ccccc3)CC2)O1,Potency,[1],inactive
same,Potency,[2],inactive
same,Potency,[3],inactive
same,Potency,[5],inactive
CC(=O)OCCOCCOCCOC(C)=O,Potency,[9],inactive
same,Potency,[2],inactive
same,Potency,[10],inactive
same,Potency,[3],inactive
same,Potency,[4],inactive
same,Potency,[5],inactive
same,Potency,[6],inactive
same,Potency,[7],inactive
Cc1cc(C2(c3cc(C)c(O)cc3C)OS(=O)(=O)c3ccccc32)c(C)cc1O,Potency,[1],inactive
same,Potency,[2],inactive
same,Potency,[3],inactive
same,Potency,[5],inactive
O=C1OC2(c3ccc(O)cc3Oc3cc(O)ccc32)c2ccccc21,Potency,[1],inactive
same,Potency,[2],inactive
same,Potency,[3],inactive
same,Potency,[5],inactive
O=C(Oc1ccccc1)c1ccccc1O,Potency,[1],inactive
same,Potency,[2],inactive
same,Potency,[3],inactive
same,Potency,[5],inactive
O=C(Nc1ccccc1SSc1ccccc1NC(=O)c1ccccc1)c1ccccc1,Potency,[1],19.6 µM (active) and 12.3 µM (active)
same,Potency,[2],12.4 µM (active) and 11 µM (active)
same,Potency,[5],inactive
c1ccc2n[nH]nc2c1,Potency,[9],inactive
same,Potency,[2],inactive and 38.9 µM (active)
same,Potency,[10],inactive
same,Potency,[3],inactive
same,Potency,[5],inactive
NCCO,Potency,[1],inactive
same,Potency,[2],inactive
same,Potency,[5],inactive
Nc1nc2ccccc2[nH]1,Potency,[1],inactive
same,Potency,[3],inactive
same,Potency,[4],inactive
same,Potency,[5],inactive
same,Potency,[6],inactive
same,Potency,[7],inactive
CCOc1ccccc1C(N)=O,Potency,[9],inactive
same,Potency,[2],inactive
same,Potency,[10],inactive
same,Potency,[3],inactive
same,Potency,[4],inactive
same,Potency,[5],inactive
same,Potency,[6],inactive
same,Potency,[7],inactive
CCCCCCCCCCCCCC[P+](CCCC)(CCCC)CCCC,Potency,[1],6.88 µM (active) and 8.71 µM (active)
same,Potency,[2],7.72 µM (active) and 11 µM (active)
same,Potency,[3],19.4 µM (active) and 24.5 µM (active)
same,Potency,[5],21.8 µM (active) and 21.9 µM (active)
same,Potency,[7],19.4 µM (active) and 24.5 µM (active)
Cc1occc(=O)c1OC(=O)C(C)C,Potency,[9],inactive
same,Potency,[2],inactive
same,Potency,[10],inactive
same,Potency,[3],inactive
same,Potency,[5],inactive
same,Potency,[6],inactive
CC(C)CCOCc1ccccc1,Potency,[1],inactive
same,Potency,[2],inactive
same,Potency,[3],inactive
same,Potency,[5],inactive
same,Potency,[6],inactive
same,Potency,[7],inactive
CCCN[C@H]1CCc2nc(N)sc2C1,Potency,[1],inactive
same,Potency,[2],inactive
same,Potency,[3],inactive
same,Potency,[5],inactive
same,Potency,[6],inactive
same,Potency,[7],inactive
Nc1nc(=S)c2[nH]cnc2[nH]1,Potency,[1],inactive
same,Potency,[3],inactive
same,Potency,[5],inactive
CCOC(=O)C(C)C(C)=O (stereo unspecified),Potency,[9],inactive
same,Potency,[2],inactive
same,Potency,[10],inactive
same,Potency,[3],inactive
same,Potency,[5],inactive
Oc1c(Cl)cc(Cl)cc1Sc1cc(Cl)cc(Cl)c1O,Potency,[9],inactive
same,Potency,[2],49.1 µM (active) and 19.5 µM (active)
same,Potency,[10],21.9 µM (active) and 17.4 µM (active) and inactive
same,Potency,[3],15.5 µM (active)
same,Potency,[4],inactive
same,Potency,[5],27.6 µM (active)
same,Potency,[6],inactive
CCN(CC)CCOc1ccc(/C(=C(\Cl)c2ccccc2)c2ccccc2)cc1,Potency,[1],35.4 µM (active) and 29.8 µM (active)
same,Potency,[2],39.7 µM (active)
same,Potency,[3],35.4 µM (active) and 26.6 µM (active)
same,Potency,[4],inactive
same,Potency,[6],inactive
same,Potency,[7],31.6 µM (active)
c1cc(C(c2ccc(OCC3CO3)cc2)C(c2ccc(OCC3CO3)cc2)c2ccc(OCC3CO3)cc2)ccc1OCC1CO1 (stereo unspecified),Potency,[1],inactive
same,Potency,[2],inactive
same,Potency,[5],inactive
CCC(CO)(CO)COCC(CC)(CO)CO,Potency,[1],inactive
same,Potency,[2],inactive
same,Potency,[3],inactive
same,Potency,[5],inactive
same,Potency,[6],inactive
same,Potency,[7],inactive
C=CC(=O)OCCCCCCOC(=O)C=C,Potency,[1],49.6 µM (active)
same,Potency,[5],inactive
COc1ccc(CCN(C)CCCC(C#N)(c2ccc(OC)c(OC)c2)C(C)C)cc1OC (stereo unspecified),Potency,[1],inactive
same,Potency,[2],inactive
same,Potency,[3],inactive
same,Potency,[5],inactive
CC(C)(C)NC(=O)[C@@H]1CN(Cc2cccnc2)CCN1C[C@@H](O)C[C@@H](Cc1ccccc1)C(=O)N[C@H]1c2ccccc2C[C@H]1O,Potency,[1],inactive
same,Potency,[2],inactive
same,Potency,[5],inactive
same,Potency,[6],inactive
same,Potency,[7],inactive
Nc1ccc(O)cc1,Potency,[1],inactive
same,Potency,[3],25.5 µM (active) and inactive
same,Potency,[4],20.3 µM (active) and inactive
same,Potency,[5],inactive
same,Potency,[7],inactive
CNCCC(Oc1ccc(C(F)(F)F)cc1)c1ccccc1 (stereo unspecified),Potency,[1],27.2 µM (active) and 29.8 µM (active)
same,Potency,[5],48.4 µM (active)
same,Potency,[6],inactive

# Source: PubChem BioAssay (Tox21)
